This is a sample that favours compounds with a hit; in the whole collection about 5.7% have one here.
BAZ2B inh – blocks human BAZ2B. Q9UIF8. AlphaScreen BAZ2B-H3K14Ac peptide displacement. Potency, µM (highest dose often 114 µM), inactives show at the top dose activity change, negative = inhibition, actives largely listed as inhibitors. hit rate 4.4% among 360,000. AID 504333; further: potency means the concentration at half of the fitted maximal effect; on the % scale 0 is the no-effect control and ±100 the full control effect; nearly all actives have a fitted effect of over 60% in size
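Multi-concentration screen (max 110 uM) measuring displacement of acetylated histone H3 peptide from BAZ2B by AlphaScreen, using 50 nM protein, 50 nM peptide and 10 ug/mL streptavidin donor plus Ni-chelate acceptor beads.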
KDM4E inh – JMJD2E (human) inhibition | B2RXH2 | JMJD2E catalytic domain, FDH-coupled NADH fluorescence (FDH is formaldehyde dehydrogenase) | Potency, µM (top dose mostly 57.1 µM), for the others: top-dose activity change, negative = inhibition, most hits filed as inhibitors | hit rate 1.6% among 230,000; active means well fitted inhibition curve with a large enough effect, not every such curve was filed as active; inconclusive means small, poorly fitted or top-dose-only effect, or another doubt; inactive means no such curve, though single readings can be large or run the other way;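 further: potency means the concentration at half of the fitted maximal effect; 0% = wells with enzyme and -100% = buffer wells without enzyme; nearly all actives have a fitted effect of over 50% in size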
Target sequence (B2RXH2 1-337 limits assumed): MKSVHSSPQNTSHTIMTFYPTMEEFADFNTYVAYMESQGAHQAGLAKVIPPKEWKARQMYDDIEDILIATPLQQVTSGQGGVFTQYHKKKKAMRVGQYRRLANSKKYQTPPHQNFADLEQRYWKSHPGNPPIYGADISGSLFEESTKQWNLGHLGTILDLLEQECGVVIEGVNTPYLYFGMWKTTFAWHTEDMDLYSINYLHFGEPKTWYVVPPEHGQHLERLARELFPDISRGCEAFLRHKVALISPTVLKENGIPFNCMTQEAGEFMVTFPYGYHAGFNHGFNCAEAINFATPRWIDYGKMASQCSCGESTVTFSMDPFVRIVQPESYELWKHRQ
L3MBTL1 inh – blocks human L3MBTL1; hit rate 0.66% among 230,000; AlphaScreen L3MBTL1–H3K9me1 peptide binding; AID 485360; Q9Y468; Potency, µM (series often up to 57.1 µM), for inactives: at the highest dose activity, negative = inhibition, usual class: inhibitors; further: potency means the concentration at half of the fitted maximal effect; on the % scale 0 is the no-effect control and ±100 the full control effect; nearly all actives have a fitted effect of over 60% in size
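AlphaScreen assay: L3MBTL1 (50 nM final) was preincubated 30 min at room temperature with biotinylated H3(1-15)K9me1 peptide (75 nM final), then 30 min with library compounds; streptavidin donor and nickel chelate acceptor beads (10 ug/mL final) added, 30 min dark.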
JMJD2A Tudor – blocks the human JMJD2A Tudor domain; AlphaScreen JMJD2A-Tudor / H3K4me3 peptide binding; Potency, µM (titrated, usually from 114 µM), for the others: at the highest dose activity change, negative = inhibition, most hits filed as inhibitors; hit rate 4.4% among 390,000; AID 504339; further: potency means the concentration at half of the fitted maximal effect; on the % scale 0 is the no-effect control and ±100 the full control effect; nearly all actives have a fitted effect of over 50% in size
PI5P4K alpha inh – inhibitors of human PI5P4K alpha | AID 652105 | PI5P4Kalpha enzyme, ADP-Glo luminescence, 60 min; active compounds read low | hit rate 1.2% among 330,000 | max response, %; active means max response of -50% or lower; inconclusive means between -30% and -50%; inactive means -30% or higher; further: value at the top dose of about 77 µM; on the % scale 0 is the no-effect control and ±100 the full control effect
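ADP-Glo luminescence end-point read after a 60 min room-temperature kinase reaction of PI5P4Kalpha plus substrate, initiated with ATP at 5 microM final. Buffer: 0.038 M HEPES pH 7.4, EGTA, 0.1% CHAPS, 5% DMSO.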
HP1b chromo inh – blocks HP1-beta chromodomain binding to methylated histone tails; P83916; AlphaScreen HP1-beta / biotin-H3K9me3 peptide binding; Potency, µM (titrated, usually from 114 µM), without a hit: at the highest dose activity change, negative = inhibition, most hits filed as inhibitors; hit rate 0.56% among 390,000; further: potency means the concentration at half of the fitted maximal effect; nearly all actives have a fitted effect of over 70% in size
Target sequence (P83916 whole entry, looked up): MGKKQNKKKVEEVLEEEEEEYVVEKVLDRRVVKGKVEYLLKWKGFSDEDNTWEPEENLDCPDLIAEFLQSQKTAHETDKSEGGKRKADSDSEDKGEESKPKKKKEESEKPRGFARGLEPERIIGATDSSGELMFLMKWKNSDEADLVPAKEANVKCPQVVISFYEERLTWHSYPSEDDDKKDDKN
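HP1-beta protein (50 nM final) preincubated 30 min at room temperature with biotinylated H3(1-18)K9me3 peptide (50 nM) in PBS pH 7.4, 0.01% Tween-20, then compound added for 30 min. AlphaScreen streptavidin donor/nickel chelate acceptor beads (10 ug/mL final), 30 min dark, luminescence read.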
The depositor's hits bear a star; ? = inconclusive; . = no result shown; [ ] = another dose, or the depositor's remark. Unless noted, the call rests on the fitted dose curve; in most records, active means well fitted inhibition curve with a large enough effect; inconclusive means small, poorly fitted or top-dose-only effect; inactive means no such curve, though single readings can be large or run the other way.

SMILES | BAZ2B inh | KDM4E inh | L3MBTL1 inh | JMJD2A Tudor | PI5P4K alpha inh | HP1b chromo inh
Cc1cc(C)n(CCC(=O)N/N=C/c2c(O)ccc3ccccc23)n1 | 0.2% | 0.199µM* | . | ? | 0.7 | 20.7%[57 µM]
Cc1c(/C=C2\SC(=Nc3cccc(C(=O)O)c3)NC2=O)c2ccccc2n1C | -34.0% | -7.5% | . | -17.6%[11.4 µM] | -78.8* | 0.2%
O=C(c1coc(=O)c(Br)c1)N1CCOCC1 | 50.1µM* | ? | 14.1µM* | ? | ? | ?
COc1ccc2c(C)nc(Nc3nc(-c4ccccc4)cc(=O)[nH]3)nc2c1 | 79.4µM* | 12.6% | -9.8% | ? | -5.7 | 21.6%
O=S(=O)(Nc1cc(O)cc2cccnc12)c1ccc(Cl)s1 | . | . | . | 79.4µM* | . | .
COc1ccc(OC)c(C(c2nnnn2C2CCCC2)N2CCc3ccccc3C2)c1 (stereo unspecified) | ? | -2.3% | . | -26.9% | 15.5 | 11.4%
Nc1cccnc1S(=O)(=O)c1cccc(C(F)(F)F)c1 | . | . | . | -7.4% | 0.6 | 35.2%
Oc1nc(Nc2ccc(Cl)cc2Cl)sc1/C=C1\C=Nc2ccccc21 | ? | 0.8% | -12.6% | ? | -56.5* | ?
COc1ccc(-c2cn3nc(N4CCC(C(=O)Nc5cc(Cl)ccc5OC)CC4)sc3n2)cc1 | 3.5% | . | . | -5.6% | . | 34.7%
O=S(=O)(c1ccccc1)N1CCN(C2CCN(Cc3ccccc3)CC2)CC1 | 0.9% | 2.3% | -5.1% | -5.5% | 12.7 | 1.1%
CC(C)(C)OC(=O)NCCCNc1ncnc2ccc(-c3ccc4c(c3)OCO4)cc12 | . | . | . | -24.8% | . | .
CC(OC(=O)CSc1ccc(F)cc1)C(=O)NC1(C#N)CCCCC1 (stereo unspecified) | -1.7% | . | . | -0.7% | -7.8 | 26.2%
COc1cccc(CNC(=O)c2ccc(-c3nc(CS(=O)c4ccccc4)c(C)o3)cc2)c1 (stereo unspecified) | -37.7% | . | . | -22.4% | . | 5.7%
O=C(CNC(=O)C(c1ccccc1)c1ccccc1)N/N=C/c1ccc(O)cc1O | -20.2% | 20µM* | -18.5% | -28.1% | -6.0 | 26.9%
CC1=CC(c2ccccc2)n2nc(N3C(=O)CCC3=O)nc2N1 (stereo unspecified) | ? | ? | -4.8% | 79.4µM* | 7.9 | 35.3%
COc1cc(C=NNC(=O)c2ccc(NS(=O)(=O)c3cccs3)cc2)cc(Br)c1O | . | . | -3.1% | -8.3% | -82.3* | 6.9%[57 µM]
O=C(CCCCn1c(=O)c2ccccc2n(CC(=O)Nc2ccc(F)cc2F)c1=O)NCc1ccccc1Cl | -0.6% | . | . | -4.1% | . | 27.7%
O=C(Cc1c[nH]c2ccccc12)N/N=C/c1ccccc1O | -7.9% | 25.1µM* | -14.9% | -2.0% | 1.4 | 35.5%
Cn1c(=O)c2cc(NC(=O)CCc3cccnc3)ccc2n1Cc1cccc(C(F)(F)F)c1 | . | . | . | . | -1.9 | .
O=C(O)c1ccc(-n2c(-c3cc(C4CC4)[nH]n3)n[nH]c2=S)cc1 | -10.4% | -4.5% | 0.3% | 20µM* | -7.2 | 43.6%
O=c1c2ccccc2nc(N2CCN(c3cccc(Cl)c3)CC2)n1-c1ccccc1 | . | . | . | -15.0% | . | 36.6%
CC(C)C1Cc2c(C#N)c(N)sc(=S)c2CO1 (stereo unspecified) | ? | -0.8% | . | 50.1µM* | 0.6 | ?
CC(C)CCNC(=O)C(=O)NCc1ccccc1 | 1.4% | 1.5% | 55.5% | 8.7% | 5.2 | 41.0%
COc1cc(OC)c2c(c1C(CCN1CCCC1)c1ccc(N(C)C)cc1)OC(=O)CC2c1ccc(N(C)C)cc1 (stereo unspecified) | . | . | . | 15.8µM* | . | ?
Cc1cc(/C=C2/NC(=O)NC2=O)c(C)n1-c1ccc(N2CCOCC2)cc1 | ? | ? | -6.3% | ? | 0.8 | ?
SMILES | BAZ2B inh | KDM4E inh | L3MBTL1 inh | JMJD2A Tudor | PI5P4K alpha inh | HP1b chromo inh
COc1ccccc1CN1CCCC(CN(CCN(C)C)C(=O)c2ccc(C)cc2)C1 (stereo unspecified) | -24.0% | . | -0.4% | -25.5% | 3.5 | 26.4%
COc1cccc(/C=N/n2c(C3CCCCC3)n[nH]c2=S)c1OC | 6.3% | . | . | ? | 0.7 | 36.5%
COC(=O)c1c(NC(=O)CCCOc2cccc(C)c2)sc2c1C(C(=O)OC)CC2 (stereo unspecified) | 35.5µM* | . | . | ? | . | ?
CCOC(=O)c1c(CSc2ccccc2)n(C)c2ccc(O)c(CN3CCOCC3)c12 | 35.5µM* | -2.0% | -26.9% | -34.0% | 3.4 | 8.4%
C=CCN=c1scc(-c2ccccc2)n1/N=C/c1ccccn1 | 28.2µM* | 5.8% | -27.3% | 44.7µM* | 0.9 | 28.2µM*
COc1ccc(N2CCN(C(=O)C(=O)c3c(C)n(C)c4ccccc34)CC2)cc1 | ? | -8.4% | 4.7% | ? | 6.7 | -18.5%
C#CCOCCOCCOCCNc1nc(N2CCN(C(=O)[C@H]([C@@H](C)CC)n3cc([C@@H](N)CC(C)C)nn3)CC2)nc(N2CCN(C(=O)[C@H](CCCCN)n3cc([C@@H](N)C(C)CC)nn3)CC2)n1 (stereo partly specified) | 79.4µM* | -4.4% | -11.5% | 79.4µM* | -1.5 | 6.5%
COCCn1nnnc1SCC(=O)c1ccc(F)cc1 | -3.2% | 1.8% | 4.0% | -6.3% | 1.7 | 44.4%
CCS(=O)(=O)C1=NN2C(=N)/C(=C\c3ccc(OCCOc4cccc(OC)c4)c(OC)c3)C(=O)N=C2S1 | 35.5µM* | . | . | 56.2µM* | -78.0* | 5.3%
O=S(=O)(O)c1cccc2cccc(Nc3ccccc3)c12 | . | . | . | 50.1µM* | ? | 15.9%
CCc1ccc(NC(=O)CN2C(=O)c3cccc4cccc2c34)cc1 | 0.6% | . | . | -0.7% | . | 23.8%
O=C(Nc1cccc2c(=O)[nH][nH]c(=O)c12)c1ccc([N+](=O)[O-])cc1 | . | . | . | . | -64.5* | .
CCOc1ccccc1C(=O)NCc1ccc2c(c1)CCN2C(=O)c1ccccc1 | -1.4% | . | . | -12.7% | . | 27.0%
COc1ccc(N=Nc2cnc(C)nc2-c2ccccc2)cc1 | 20µM* | -1.9% | -16.2% | 39.8µM* | 15.9 | -66.4%
CC(=O)Nc1ccc(S(=O)(=O)N(CCCN2CCOCC2)Cc2cccs2)cc1 | 79.4µM* | ? | . | 44.7µM* | -5.2 | -7.9%
COc1ccc(C(=O)O)cc1S(=O)(=O)NCc1ccccn1 | 70.8µM* | . | . | ? | 4.0 | 12.8%
C[C@@H]1CN([C@@H](C)CO)C(=O)c2cc(-c3ccncc3)cnc2O[C@H]1CN(C)C(=O)c1cccc(F)c1 | . | . | . | . | -21.8 | .
CC(=O)c1cccc(NC(c2ccc(F)cc2)c2nnc(-c3ccccc3)o2)c1 (stereo unspecified) | 5.0% | . | . | -20.5% | . | 5.3%
Cc1cc(N=Nc2ccccc2C(=O)O)c(C)c(C)c1O | 28.2µM* | -13.2% | -26.0% | -20.6%[11.4 µM] | -51.1* | ?
CCn1cnc2cc(NCc3ccc(N(C)C)cc3)ccc21 | 10µM* | ? | . | 10µM* | 1.4 | 31.6µM*
CCOC(=O)N1CCc2c(sc3c2c(=O)n(Cc2ccccc2)c(=O)n3Cc2cccc(Cl)c2)C1 | -28.6% | . | . | -9.3% | . | 24.6%
CCCCCCc1cc2cc(-c3nnc(-c4ccccc4OC)o3)c(=O)oc2cc1O | ? | ? | . | -3.5% | -87.7* | 31.4%

Compound activity: PubChem BioAssay, National Center for Advancing Translational Sciences (NCATS)
